# From ChEMBL document CHEMBL3988442, “University of Dundee, Small-Polar-MMV Screening Library” (2021)
# For some of these results: Entries with a potency or affinity are not part of this list.
# Columns and labels:
# Parameters in all cases: scale not given: direction of the effect not stated beside the values
# [1] = target: Protein translocase subunit SecA (Escherichia coli (strain K12)) (UniProt P10408); assay: Assay to Identify E. coli SecA ATPase Inhibitors; format: functional; details: 30 µM
# [2] = target: T1, Ubiquitin-activating enzyme e1, putative (Leishmania donovani (strain BPK282A1)) (UniProt E9BSI1); assay: Leishmania donovani Ubiquitin Activating Enzyme (LdE1); format: functional; details: 30 µM
# T1 sequence (whole entry): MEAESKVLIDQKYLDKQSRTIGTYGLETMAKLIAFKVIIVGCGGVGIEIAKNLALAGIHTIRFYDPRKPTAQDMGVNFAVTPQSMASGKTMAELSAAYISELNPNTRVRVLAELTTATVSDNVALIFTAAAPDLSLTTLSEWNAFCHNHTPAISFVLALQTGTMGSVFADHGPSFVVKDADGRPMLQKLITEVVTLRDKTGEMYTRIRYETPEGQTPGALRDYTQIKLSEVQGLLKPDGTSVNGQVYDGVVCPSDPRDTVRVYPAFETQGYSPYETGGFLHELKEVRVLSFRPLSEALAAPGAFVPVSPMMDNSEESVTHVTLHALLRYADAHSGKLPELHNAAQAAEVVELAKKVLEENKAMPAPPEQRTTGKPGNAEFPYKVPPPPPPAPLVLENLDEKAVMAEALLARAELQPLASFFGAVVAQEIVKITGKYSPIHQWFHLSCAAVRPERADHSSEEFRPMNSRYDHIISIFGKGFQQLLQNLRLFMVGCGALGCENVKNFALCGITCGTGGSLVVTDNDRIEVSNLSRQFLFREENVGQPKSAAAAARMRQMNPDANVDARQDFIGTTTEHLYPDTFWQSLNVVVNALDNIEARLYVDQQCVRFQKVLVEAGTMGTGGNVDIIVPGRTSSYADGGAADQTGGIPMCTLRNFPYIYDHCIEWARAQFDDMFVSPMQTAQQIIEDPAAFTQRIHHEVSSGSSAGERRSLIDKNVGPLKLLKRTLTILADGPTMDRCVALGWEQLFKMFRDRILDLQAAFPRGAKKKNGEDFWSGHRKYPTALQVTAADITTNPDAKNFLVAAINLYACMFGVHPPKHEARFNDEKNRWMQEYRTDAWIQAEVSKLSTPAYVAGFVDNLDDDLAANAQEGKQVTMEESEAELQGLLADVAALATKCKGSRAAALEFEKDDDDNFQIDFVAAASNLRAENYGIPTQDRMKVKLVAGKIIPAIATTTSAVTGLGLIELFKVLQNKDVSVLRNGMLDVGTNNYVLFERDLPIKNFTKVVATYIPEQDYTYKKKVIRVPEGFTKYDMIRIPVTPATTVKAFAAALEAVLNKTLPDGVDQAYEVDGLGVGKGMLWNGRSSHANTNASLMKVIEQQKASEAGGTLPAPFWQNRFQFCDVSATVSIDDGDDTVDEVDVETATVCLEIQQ
# [3] = target: AMP-activated protein kinase, AMPK (Homo sapiens) (UniProt P54646+O43741+P54619+Q9UGJ0+Q9Y478+Q13131+Q9UGI9); assay: AMP-dependent Kinase enzyme assay. An in vitro enzyme assay that detects ADP turnover that is directly proportional to AMPK activity. This uses naive AMPK that is activated during the assay with MK-8722; format: functional; details: 30 µM
# [4] = target: Sialic acid-binding Ig-like lectin 9 (Homo sapiens) (UniProt Q9Y336); assay: Hs-Siglec9 ALPHAscreen SOP 20170721; details: 10 µM
# [5] = system: Trypanosoma cruzi; assay: Trypanosoma cruzi phosphomannomutase and mannose-1-phosphate guanylyltransferase assay; format: functional; details: 10 µM
# [6] = target: T2, Arginase-2, mitochondrial (Homo sapiens) (UniProt P78540); assay: in vitro enzyme assay to detect the production of urea directly proportional to the activity of Arginase II; format: functional; details: 33.3 µM; note: in the data most compounds retested in dose-response had high values
# T2 sequence (whole entry): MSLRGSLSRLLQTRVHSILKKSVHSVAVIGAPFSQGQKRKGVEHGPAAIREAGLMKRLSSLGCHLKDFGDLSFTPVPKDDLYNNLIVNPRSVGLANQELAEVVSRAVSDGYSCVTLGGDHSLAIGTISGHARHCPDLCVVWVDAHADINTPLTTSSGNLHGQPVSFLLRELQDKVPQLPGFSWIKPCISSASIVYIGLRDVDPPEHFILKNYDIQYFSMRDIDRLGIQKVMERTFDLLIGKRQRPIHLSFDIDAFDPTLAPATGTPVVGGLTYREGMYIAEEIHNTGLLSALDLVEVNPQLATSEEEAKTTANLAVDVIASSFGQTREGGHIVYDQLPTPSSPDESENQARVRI
# [7] = target: T3, Proteasome subunit beta (Trypanosoma cruzi) (UniProt O96673); assay: Trypanosoma cruzi proteasome chymotrypsin-like activity (TcProtChymo) assay.; note: in the data most compounds retested in dose-response had high values; format: functional; details: 9.37 µM
# T3 sequence (whole entry): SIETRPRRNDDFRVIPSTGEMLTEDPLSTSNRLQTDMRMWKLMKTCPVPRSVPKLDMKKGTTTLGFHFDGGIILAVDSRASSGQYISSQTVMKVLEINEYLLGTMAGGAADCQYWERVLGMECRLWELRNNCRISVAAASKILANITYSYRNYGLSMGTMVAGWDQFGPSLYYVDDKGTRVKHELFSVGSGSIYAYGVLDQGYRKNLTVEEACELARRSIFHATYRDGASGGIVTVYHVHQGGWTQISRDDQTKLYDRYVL
# [8] = organism: Homo sapiens; assay: To identify inhibition of the IFN signalling (Jak-Stat) pathway via expression of an eGFP reporter gene under the control of an IFN-stimulated response element (ISRE) containing MxA promoter.; format: functional; details: 30 µM
# [9] = target: T4, Tyrosyl-tRNA synthetase, putative (Trypanosoma cruzi (strain CL Brener)) (UniProt Q4DSP6); assay: Trypanosoma cruzi tyrosyl tRNA synthetase (TcYRS) _High Tyrosine SOP; format: functional; details: 30 µM; note: in the data most compounds retested in dose-response had high values
# T4 sequence (whole entry): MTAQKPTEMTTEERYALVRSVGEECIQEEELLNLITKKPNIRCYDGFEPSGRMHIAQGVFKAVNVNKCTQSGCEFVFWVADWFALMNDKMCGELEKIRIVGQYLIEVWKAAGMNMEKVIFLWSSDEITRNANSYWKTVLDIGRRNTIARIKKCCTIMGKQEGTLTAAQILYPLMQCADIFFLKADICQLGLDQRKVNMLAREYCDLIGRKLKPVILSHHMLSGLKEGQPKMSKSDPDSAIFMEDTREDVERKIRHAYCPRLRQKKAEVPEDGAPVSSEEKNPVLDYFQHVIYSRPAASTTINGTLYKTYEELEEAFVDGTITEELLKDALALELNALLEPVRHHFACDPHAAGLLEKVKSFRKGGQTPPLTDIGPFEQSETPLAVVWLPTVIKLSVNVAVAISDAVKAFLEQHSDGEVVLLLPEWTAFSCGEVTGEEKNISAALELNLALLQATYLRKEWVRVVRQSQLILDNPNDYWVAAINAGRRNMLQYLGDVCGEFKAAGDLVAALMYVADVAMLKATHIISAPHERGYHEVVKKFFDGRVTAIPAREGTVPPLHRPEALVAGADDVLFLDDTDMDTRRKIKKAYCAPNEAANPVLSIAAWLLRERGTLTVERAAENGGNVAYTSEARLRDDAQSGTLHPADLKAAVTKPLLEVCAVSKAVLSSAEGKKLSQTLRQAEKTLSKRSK
# [10] = target: T4, Tyrosyl-tRNA synthetase, putative (Trypanosoma cruzi (strain CL Brener)); assay: Trypanosoma cruzi tyrosyl tRNA synthetase (TcYRS) SOP; format: functional; details: 30 µM
# [11] = target: Chromo domain-containing protein 1 (Saccharomyces cerevisiae (strain ATCC 204508 / S288c) (Baker's yeast)) (UniProt P32657); assay: ScCHD-1 Enzyme Inhibition Assay; format: functional; details: 30 µM; note: in the data most compounds retested in dose-response had high values
# Chain of Chromo domain-containing protein 1 (Saccharomyces cerevisiae (strain ATCC 204508 / S288c) (Baker's yeast)) (P32657 whole entry, the tested form may be a part): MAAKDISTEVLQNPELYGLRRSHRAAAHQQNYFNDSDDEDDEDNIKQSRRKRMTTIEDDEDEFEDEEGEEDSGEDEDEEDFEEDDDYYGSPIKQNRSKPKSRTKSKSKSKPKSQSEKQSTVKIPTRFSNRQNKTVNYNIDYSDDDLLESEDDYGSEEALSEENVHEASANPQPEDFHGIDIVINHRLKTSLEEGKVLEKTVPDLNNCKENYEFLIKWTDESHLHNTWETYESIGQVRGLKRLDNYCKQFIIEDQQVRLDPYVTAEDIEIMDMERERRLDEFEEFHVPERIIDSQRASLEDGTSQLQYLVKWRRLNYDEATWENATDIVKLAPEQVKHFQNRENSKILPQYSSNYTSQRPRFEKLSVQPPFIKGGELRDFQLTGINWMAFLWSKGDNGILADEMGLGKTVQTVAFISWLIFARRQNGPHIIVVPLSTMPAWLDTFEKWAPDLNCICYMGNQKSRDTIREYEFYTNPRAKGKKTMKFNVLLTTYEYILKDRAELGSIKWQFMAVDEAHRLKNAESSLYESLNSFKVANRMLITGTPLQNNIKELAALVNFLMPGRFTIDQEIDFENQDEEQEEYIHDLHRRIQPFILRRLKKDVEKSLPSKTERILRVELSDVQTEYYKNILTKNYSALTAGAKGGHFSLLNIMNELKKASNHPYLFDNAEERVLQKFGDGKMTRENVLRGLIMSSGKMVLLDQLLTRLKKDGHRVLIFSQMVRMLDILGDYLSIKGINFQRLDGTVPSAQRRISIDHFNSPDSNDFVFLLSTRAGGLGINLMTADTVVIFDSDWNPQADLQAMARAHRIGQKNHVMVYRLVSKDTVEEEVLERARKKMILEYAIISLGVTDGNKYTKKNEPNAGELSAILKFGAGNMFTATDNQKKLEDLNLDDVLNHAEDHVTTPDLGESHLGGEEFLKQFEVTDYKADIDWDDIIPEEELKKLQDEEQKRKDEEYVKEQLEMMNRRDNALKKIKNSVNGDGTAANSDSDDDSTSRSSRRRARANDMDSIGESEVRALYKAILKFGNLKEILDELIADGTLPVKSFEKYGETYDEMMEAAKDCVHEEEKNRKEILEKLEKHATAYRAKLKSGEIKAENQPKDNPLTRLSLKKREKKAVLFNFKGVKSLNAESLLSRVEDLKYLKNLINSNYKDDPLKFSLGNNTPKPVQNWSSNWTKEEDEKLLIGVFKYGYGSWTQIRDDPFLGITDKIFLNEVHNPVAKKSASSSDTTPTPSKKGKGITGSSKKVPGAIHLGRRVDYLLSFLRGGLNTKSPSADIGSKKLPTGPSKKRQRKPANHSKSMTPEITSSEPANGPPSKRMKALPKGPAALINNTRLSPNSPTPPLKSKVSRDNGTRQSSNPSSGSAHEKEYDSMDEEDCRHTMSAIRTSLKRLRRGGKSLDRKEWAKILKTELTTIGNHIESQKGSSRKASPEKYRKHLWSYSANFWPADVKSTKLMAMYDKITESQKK
# Chain of Protein translocase subunit SecA (Escherichia coli (strain K12)) (P10408 whole entry): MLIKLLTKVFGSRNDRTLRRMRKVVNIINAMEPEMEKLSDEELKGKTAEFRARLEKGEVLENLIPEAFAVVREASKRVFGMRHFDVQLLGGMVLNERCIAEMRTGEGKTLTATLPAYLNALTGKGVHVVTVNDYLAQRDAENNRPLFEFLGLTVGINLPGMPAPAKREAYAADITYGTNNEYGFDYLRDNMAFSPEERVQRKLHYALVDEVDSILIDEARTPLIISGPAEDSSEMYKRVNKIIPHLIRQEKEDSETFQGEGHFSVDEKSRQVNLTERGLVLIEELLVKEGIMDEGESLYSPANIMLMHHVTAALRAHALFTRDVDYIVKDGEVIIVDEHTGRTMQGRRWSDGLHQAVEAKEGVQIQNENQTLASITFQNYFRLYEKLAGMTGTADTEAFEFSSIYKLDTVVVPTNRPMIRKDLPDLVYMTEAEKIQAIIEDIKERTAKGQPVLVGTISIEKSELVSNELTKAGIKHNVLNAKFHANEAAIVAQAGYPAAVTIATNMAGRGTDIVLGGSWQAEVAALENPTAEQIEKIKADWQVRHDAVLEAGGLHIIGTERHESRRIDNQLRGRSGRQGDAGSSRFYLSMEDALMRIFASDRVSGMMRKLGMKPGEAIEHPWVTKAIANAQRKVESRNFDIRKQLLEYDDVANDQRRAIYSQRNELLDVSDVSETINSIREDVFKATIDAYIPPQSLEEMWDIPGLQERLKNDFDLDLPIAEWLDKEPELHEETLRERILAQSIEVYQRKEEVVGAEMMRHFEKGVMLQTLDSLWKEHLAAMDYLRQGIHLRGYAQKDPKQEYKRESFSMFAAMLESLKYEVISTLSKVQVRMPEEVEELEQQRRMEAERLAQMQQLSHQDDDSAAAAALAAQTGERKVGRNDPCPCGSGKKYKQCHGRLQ
# Chain of Sialic acid-binding Ig-like lectin 9 (Homo sapiens) (Q9Y336 whole entry): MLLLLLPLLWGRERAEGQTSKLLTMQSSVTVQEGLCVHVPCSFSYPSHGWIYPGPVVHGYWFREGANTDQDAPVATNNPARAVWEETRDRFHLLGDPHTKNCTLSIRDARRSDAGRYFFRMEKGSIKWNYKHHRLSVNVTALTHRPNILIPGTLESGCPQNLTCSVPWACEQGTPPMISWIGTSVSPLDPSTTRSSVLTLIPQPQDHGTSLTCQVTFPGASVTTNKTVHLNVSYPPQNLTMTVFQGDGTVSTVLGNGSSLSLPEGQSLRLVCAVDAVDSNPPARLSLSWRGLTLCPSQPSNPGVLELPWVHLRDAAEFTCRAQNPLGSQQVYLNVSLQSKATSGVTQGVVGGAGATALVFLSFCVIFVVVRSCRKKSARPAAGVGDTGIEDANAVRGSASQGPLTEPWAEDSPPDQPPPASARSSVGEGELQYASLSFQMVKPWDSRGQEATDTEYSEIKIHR
SMILES,Percent Effect [1] [%],Percent Effect [2] [%],Percent Effect [3] [%],Percent Effect [4] [%],Percent Effect [5] [%],Percent Effect [6] [%],Percent Effect [7] [%],Percent Effect [8] [%],Percent Effect [9] [%],Percent Effect [10] [%],Percent Effect [11] [%]
CNC(=O)c1ccc(C2CN(C(=O)c3cncs3)CCO2)nc1 (stereo unspecified),-2.48,20.3,5.67,6.66,1.19,-1.62,11.1,-10,2.15,16.9,-16.6
CN1CCCC(CNC(=O)N2CCN(Cc3ccon3)CC2)C1 (stereo unspecified),-5.29,2.67,-3.4,1.23,3.02,-1.04,1.74,5.23,4.92,8.64,-5.38
CO[C@@H]1CC[C@H]2[C@H]1OCCN2C(=O)C1=CCCC1,-3.13,10.4,-1.31,-0.155,-4.83,16.1,7.49,-1.44,-2.12,14.1,-6.88
COc1ccc(C(=O)N2CCCCC2c2nc(C)cs2)nn1 (stereo unspecified),-4.04,2.6,-3.01,4.77,10.3,3.2,-4.39,7.94,5.83,14.6,69.5
Cc1ncnc2c1CCN(Cc1cccs1)CC2,-2.76,8,10,-1.57,-6.18,-55.7,-1.2,10.4,8.33,7.5,-6.96
CSCc1cccc(S(=O)(=O)N2CCC(C)CC2)c1,-5.58,-4,7.56,1.46,-5.5,-5.11,7.39,27.8,-11.6,-10.3,-6.13
Cc1nc(CN2C[C@@H]3CN(C(=O)C4CC4)C[C@@H]3C2=O)cs1,-1.35,18.9,1.84,-11.9,-5.57,4.78,14.9,18.6,1.08,10.3,-6.89
Cc1nn(C)c(C)c1C1CCCN1CC(=O)NC(C1CC1)C1CC1 (stereo unspecified),-3.47,10.8,-8.63,11.2,4.25,-4.01,-3.06,4.1,5.42,11.1,-9.75
CC(=O)NCCNC(=O)CN1CCN(Cc2nccn2C)C(C)C1 (stereo unspecified),-6.92,0,-3.67,14,-0.836,0.185,-2.87,0.801,7.92,6.1,10
Cc1nc(NCc2cccnc2)c2c(n1)c(C)nn2C,0.594,7.79,5.87,8.94,2.85,-12.4,7.99,31,6.45,18.5,-2.21
CC1(C(=O)N2CCOCC2)CN(Cc2ccccc2F)CCO1 (stereo unspecified),-2.69,8,12,4.39,-4.13,0.699,-1.15,17,3.19,8.97,-1.88
